SMN2 splice enh = qHTS Assay for Enhancers of SMN2 Splice Variant Expression. HEK293 SMN2-luciferase splicing reporter, luminescence, 30-36 h. Potency, µM (top dose mostly 46.1 µM), most hits filed as activators. 210,000 tested, 2.8% active. AID 1458, 2008; also: nearly all actives have a fitted effect of over 55% in size
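qHTS luciferase splicing reporter: luminescence rises when SMN2 exon 7 is included in transfected HEK293 cells. Compound exposure lasted 30-36 h at 37C, with 4.5 mM final sodium butyrate as control, followed by a ONE-Glo read.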
NPC1 promoter act = qHTS Assay for NPC1 Promoter Activators; AID 485313, 2010; Huh7 NPC1 promoter luciferase reporter, 24 h; 320,000 tested, 2.4% active; Potency, µM (doses to about 9.22 µM), actives largely listed as activators; also: nearly all actives have a fitted effect of over 60% in size
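Huh7 reporter cells (NPC1 promoter driving luciferase) are dosed with compound for 24 h at 37 °C, 5% CO2; luciferase detection reagent is then added and luminescence measured after 10 min at ambient temperature.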
FLuc counter = qHTS profiling assay for firefly luciferase inhibitor/activator using purifed enzyme and Km concentrations of substrates (counterscreen for miR-21 project); Luciferin 4-monooxygenase (Photinus pyralis), P08659; purified FLuc, Km substrates, luminescence inhibition; Potency, µM (series often up to 57.5 µM), hits mostly inhibitors; 360,000 tested, 6.9% active; also: nearly all actives have a fitted effect of over 55% in size
Target sequence (P08659 whole entry, looked up): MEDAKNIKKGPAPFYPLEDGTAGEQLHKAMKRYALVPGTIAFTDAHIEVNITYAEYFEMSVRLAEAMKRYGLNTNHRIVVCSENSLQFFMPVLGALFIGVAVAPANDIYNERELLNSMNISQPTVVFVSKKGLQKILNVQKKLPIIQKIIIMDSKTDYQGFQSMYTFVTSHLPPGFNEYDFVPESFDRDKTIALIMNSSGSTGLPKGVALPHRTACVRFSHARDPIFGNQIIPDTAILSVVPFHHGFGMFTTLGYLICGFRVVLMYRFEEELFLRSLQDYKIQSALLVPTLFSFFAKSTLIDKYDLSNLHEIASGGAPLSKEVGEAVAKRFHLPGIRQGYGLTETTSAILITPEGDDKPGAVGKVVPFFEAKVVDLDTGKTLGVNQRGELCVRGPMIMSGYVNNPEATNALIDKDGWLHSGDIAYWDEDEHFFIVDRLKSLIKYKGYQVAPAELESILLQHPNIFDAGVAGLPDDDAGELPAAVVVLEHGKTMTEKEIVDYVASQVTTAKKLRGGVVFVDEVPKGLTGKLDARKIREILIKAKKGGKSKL
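Purified P. pyralis luciferase, 10 nM final, with Km-level 10 uM D-luciferin and 10 uM ATP in 50 mM Tris acetate pH 7.5, 10 mM Mg acetate, 0.01% Tween-20, 0.05% BSA; 6-point qHTS titration about 60 µM downward; luminescence read.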
ELG1 genotoxic = qHTS screen for small molecules that induce genotoxicity in human embryonic kidney (HEK293T) cells expressing luciferase-tagged ELG1 | 330,000 tested, 1.3% active | Potency, µM (top dose mostly 46 µM), actives largely listed as activators | HEK293T ELG1-luciferase reporter, luminescence, 16 h; also: nearly all actives have a fitted effect of over 60% in size
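16 hr compound incubation (37 °C, 5% CO2) of HEK293T cells carrying luciferase-tagged ELG1; luciferase then measured by ONE-Glo luminescence after 30 min at RT.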
Rab9 prom act = qHTS Assay for Rab9 Promoter Activators; Huh7 Rab9 promoter-luciferase reporter, luminescence, 24 h; Potency, µM (titrated, usually from 9.22 µM), actives largely listed as activators; 320,000 tested, 2.8% active; AID 485297, 2010; also: nearly all actives have a fitted effect of over 60% in size
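Luminescence from Amplite-detected luciferase (10 minutes, ambient) reports Rab9 promoter activation. Before that, stable Rab9-luciferase Huh7 cells (1500/well, reduced-serum OP-MEM I plus 10% FBS) were exposed to compound for 24 hours at 37C.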
Hits are given with their value; [ ] = another dose, or the depositor's remark. The list is not random: actives were taken first. Their share in the collection is about 7.4%. Calls follow the shape of the dose curve; as a rule, active = well fitted curve in the direction sought with a large enough effect; inconclusive = small, poorly fitted or top-dose-only effect, or another doubt; inactive = no such curve, though single readings can be large; an effect the other way counts as inactive or inconclusive.

For C=CCn1c(SCC(=O)NCC)nnc1-c1cc2c(s1)CCC(CC)C2 (stereo not drawn) the results were SMN2 splice enh inconclusive, NPC1 promoter act inactive, FLuc counter 12µM, ELG1 genotoxic inconclusive and Rab9 prom act inactive.
Screening COc1cccc2c1cc1c(=O)n(CC(=O)N3CCN(c4ccccc4F)CC3)nc(C)n12 returned SMN2 splice enh inactive and FLuc counter inactive.
Screening Cc1ccc(C(=O)NCCOc2ccc(Cl)cc2)cc1 returned NPC1 promoter act inconclusive, FLuc counter 24µM, ELG1 genotoxic inconclusive and Rab9 prom act inactive.
For CCCCN(CCCNC(=O)c1cc(Nc2ccc(OC)c(OC)c2)nc2ccccc12)Cc1ccccc1 the results were SMN2 splice enh inactive and FLuc counter inactive.
CCc1ccc(NC(=O)CCC(=O)c2ccc(C)cc2)cc1 was read as NPC1 promoter act inactive, FLuc counter inactive, ELG1 genotoxic inactive and Rab9 prom act inactive.
For Cc1ccc(C(=O)NCCc2ccncc2)cc1 the results were SMN2 splice enh inconclusive, NPC1 promoter act inconclusive, FLuc counter 21.3µM, ELG1 genotoxic inconclusive and Rab9 prom act inconclusive.
For FC(F)Oc1ccc(NC(=S)NC2CCCCCCC2)cc1 the results were NPC1 promoter act inactive, FLuc counter 19µM, ELG1 genotoxic inactive and Rab9 prom act inactive.
Oc1ccc(-c2nccc(-c3ccc(Br)cc3)n2)cc1 was read as NPC1 promoter act inactive, FLuc counter inconclusive, ELG1 genotoxic inactive and Rab9 prom act inactive[1.84 µM].
Screening O=C(c1ccco1)N1CCC2(CCN(Cc3ccccc3)CC2)CC1 returned SMN2 splice enh inactive.
`COc1ccccc1CNC(=O)C1CCCN(C(=O)c2cnn(-c3ccc(F)cc3)c2-n2cccc2)C1` (stereo not drawn) gave FLuc counter inactive.
For Cc1ccc2nc(N(CCN3CCOCC3)C(=O)CCS(=O)(=O)c3ccccc3)sc2c1 the results were NPC1 promoter act inconclusive, FLuc counter inactive, ELG1 genotoxic inconclusive and Rab9 prom act inconclusive.
For CCOC(=O)C1CCN(c2ncnc3c2cnn3-c2ccc(OC)cc2)CC1 the results were SMN2 splice enh inactive, NPC1 promoter act inactive, FLuc counter inconclusive, ELG1 genotoxic inactive and Rab9 prom act inactive.
`COc1cccc(NC(=O)COc2ccc(Br)c(C)c2)c1` gave NPC1 promoter act inactive, FLuc counter 19µM, ELG1 genotoxic inactive and Rab9 prom act inactive.
Clc1cccc(/C=N/Nc2ncnc3ccccc23)c1 was read as SMN2 splice enh inconclusive, NPC1 promoter act inconclusive, FLuc counter 4.78µM, ELG1 genotoxic inconclusive and Rab9 prom act 3.98µM.
Screening CSc1ccc(NC(=O)[C@H]2CCCC[C@@H]2C(=O)O)cc1 returned SMN2 splice enh inactive[9.22 µM].
COc1ccc2nc(NNC(=O)C3COc4ccccc4O3)sc2c1 (stereo not drawn) was read as SMN2 splice enh inactive, NPC1 promoter act inactive, FLuc counter inactive, ELG1 genotoxic inactive and Rab9 prom act inactive.
Screening O=C(CCN1C(=O)/C(=C/C=C/c2ccccc2)SC1=S)Nc1ccccn1 returned NPC1 promoter act inactive, FLuc counter 24µM, ELG1 genotoxic inactive and Rab9 prom act inactive.
COc1ccc(NC(=O)Nc2cc(C)ccc2F)cc1 was read as SMN2 splice enh inconclusive, NPC1 promoter act 3.5µM, FLuc counter 12µM, ELG1 genotoxic 23µM and Rab9 prom act 2.8µM.
Screening CCOc1ccc(/C=N/NC(=O)c2[nH]ncc2Br)c(O)c1 returned SMN2 splice enh 3.5µM, NPC1 promoter act inconclusive, FLuc counter 2.1µM, ELG1 genotoxic inconclusive and Rab9 prom act inconclusive.
`COc1ccc(S(=O)(=O)c2cn(CC(=O)Nc3cc(C)ccc3C)c3ccccc3c2=O)cc1` gave SMN2 splice enh inactive and FLuc counter inactive.
`O=C(NCCN1CCOCC1)c1cc(-c2ccc(Cl)cc2Cl)on1` gave NPC1 promoter act inactive, FLuc counter 11µM, ELG1 genotoxic inactive and Rab9 prom act inactive.
For COc1ccc(C2C(C#N)=C(N)N(N(C)C)C3=C2C(=O)CC(C)(C)C3)cc1 (stereo not drawn) the results were NPC1 promoter act inactive, FLuc counter inactive, ELG1 genotoxic inactive and Rab9 prom act inactive.
Screening COc1ccc(N2CCN(C(=O)CNC(=O)c3nn(-c4ccc(OC)cc4)c(=O)c4ccccc34)CC2)cc1 returned NPC1 promoter act inactive, FLuc counter inconclusive, ELG1 genotoxic inactive and Rab9 prom act inactive.

Assay outcomes as filed in PubChem.
